Data: PubChem BioAssay (NCATS)
Inconclusive results are not listed. Calls of active or inactive are those of the source. Unless noted, the call rests on the fitted dose curve; in most records, active means well fitted curve in the direction sought with a large enough effect; inconclusive means small, poorly fitted or top-dose-only effect, or another doubt; inactive means no such curve, though single readings can be large; an effect the other way counts as inactive or inconclusive.

Columns and labels:
[1] = molecular target: Rap guanine nucleotide exchange factor 3 (Homo sapiens) (UniProt O95398); experiment: Confirmatory qHTS for antagonist of cAMP-regulated guanine nucleotide exchange factor 3 (EPAC1) (AID 1645880); conditions: EPAC1 Rap1B-BODIPY-GDP exchange, fluorescence; activity, negative = inhibition: at 115 µM (top of the series); further: nearly all actives have a fitted effect of over 55% in size; further: potency means the concentration at half of the fitted maximal effect;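 on activity, negative = inhibition: plate controls were DMSO only for no effect and full effect of the ATA control for full effect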
Rap guanine nucleotide exchange factor 3 (Homo sapiens), sequence (O95398 whole entry, looked up): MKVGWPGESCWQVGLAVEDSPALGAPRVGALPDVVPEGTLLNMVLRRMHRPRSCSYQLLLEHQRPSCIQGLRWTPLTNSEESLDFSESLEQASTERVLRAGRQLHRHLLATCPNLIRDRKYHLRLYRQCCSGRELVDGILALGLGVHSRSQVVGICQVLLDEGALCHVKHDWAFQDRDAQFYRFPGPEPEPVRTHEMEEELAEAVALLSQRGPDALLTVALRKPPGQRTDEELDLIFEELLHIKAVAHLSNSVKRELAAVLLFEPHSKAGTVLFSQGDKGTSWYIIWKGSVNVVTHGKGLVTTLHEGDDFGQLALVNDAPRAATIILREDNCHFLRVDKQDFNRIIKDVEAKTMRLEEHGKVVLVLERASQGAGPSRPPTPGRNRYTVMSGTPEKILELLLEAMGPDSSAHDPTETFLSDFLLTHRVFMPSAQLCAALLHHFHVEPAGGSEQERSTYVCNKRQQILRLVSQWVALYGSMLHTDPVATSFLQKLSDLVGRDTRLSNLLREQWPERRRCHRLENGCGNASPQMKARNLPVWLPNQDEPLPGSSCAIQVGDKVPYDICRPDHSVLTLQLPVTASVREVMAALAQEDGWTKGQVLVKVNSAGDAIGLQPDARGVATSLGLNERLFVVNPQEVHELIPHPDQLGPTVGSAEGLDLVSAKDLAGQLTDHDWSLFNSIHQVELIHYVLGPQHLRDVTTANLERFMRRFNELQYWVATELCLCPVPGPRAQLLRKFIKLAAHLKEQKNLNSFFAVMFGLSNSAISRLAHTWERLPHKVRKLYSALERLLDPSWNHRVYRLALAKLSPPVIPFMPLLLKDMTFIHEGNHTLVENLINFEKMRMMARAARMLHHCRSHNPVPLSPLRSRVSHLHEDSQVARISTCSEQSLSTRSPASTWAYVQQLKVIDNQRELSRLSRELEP
Summary of the method: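 Released BODIPY-GDP fluoresces less than Rap1-bound BODIPY-GDP; the signal is followed at 480/540 nm at 5-min intervals over 30 min, after 5 min at room temperature. Reactions contain 100 nM EPAC1, 250 nM RAP1B-BODIPY-GDP and 50 uM GDP; results are normalized to ATA and DMSO.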

[2] = molecular target: Rap guanine nucleotide exchange factor 3 (Homo sapiens) (UniProt O95398); experiment: Confirmatory qHTS for agonist of cAMP-regulated guanine nucleotide exchange factor 3 (EPAC1) (AID 1645881);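 further: EPAC1 catalysed release of BODIPY-GDP from Rap1B seen as fluorescence loss; 100% = effect of cAMP agonist control; nearly all actives have a fitted effect of over 75% in size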
[3] = molecular target: Rap guanine nucleotide exchange factor 4 (Homo sapiens) (UniProt Q8WZA2); experiment: Confirmatory qHTS for antagonist of cAMP-regulated guanine nucleotide exchange factor 4 (EPAC2) (AID 1645885); further: nearly all actives have a fitted effect of over 25% in size; further: potency means the concentration at half of the fitted maximal effect; on activity change, negative = inhibition: on the % scale 0 is the no-effect control and ±100 the full control effect
Rap guanine nucleotide exchange factor 4 (Homo sapiens), sequence (Q8WZA2 whole entry, looked up): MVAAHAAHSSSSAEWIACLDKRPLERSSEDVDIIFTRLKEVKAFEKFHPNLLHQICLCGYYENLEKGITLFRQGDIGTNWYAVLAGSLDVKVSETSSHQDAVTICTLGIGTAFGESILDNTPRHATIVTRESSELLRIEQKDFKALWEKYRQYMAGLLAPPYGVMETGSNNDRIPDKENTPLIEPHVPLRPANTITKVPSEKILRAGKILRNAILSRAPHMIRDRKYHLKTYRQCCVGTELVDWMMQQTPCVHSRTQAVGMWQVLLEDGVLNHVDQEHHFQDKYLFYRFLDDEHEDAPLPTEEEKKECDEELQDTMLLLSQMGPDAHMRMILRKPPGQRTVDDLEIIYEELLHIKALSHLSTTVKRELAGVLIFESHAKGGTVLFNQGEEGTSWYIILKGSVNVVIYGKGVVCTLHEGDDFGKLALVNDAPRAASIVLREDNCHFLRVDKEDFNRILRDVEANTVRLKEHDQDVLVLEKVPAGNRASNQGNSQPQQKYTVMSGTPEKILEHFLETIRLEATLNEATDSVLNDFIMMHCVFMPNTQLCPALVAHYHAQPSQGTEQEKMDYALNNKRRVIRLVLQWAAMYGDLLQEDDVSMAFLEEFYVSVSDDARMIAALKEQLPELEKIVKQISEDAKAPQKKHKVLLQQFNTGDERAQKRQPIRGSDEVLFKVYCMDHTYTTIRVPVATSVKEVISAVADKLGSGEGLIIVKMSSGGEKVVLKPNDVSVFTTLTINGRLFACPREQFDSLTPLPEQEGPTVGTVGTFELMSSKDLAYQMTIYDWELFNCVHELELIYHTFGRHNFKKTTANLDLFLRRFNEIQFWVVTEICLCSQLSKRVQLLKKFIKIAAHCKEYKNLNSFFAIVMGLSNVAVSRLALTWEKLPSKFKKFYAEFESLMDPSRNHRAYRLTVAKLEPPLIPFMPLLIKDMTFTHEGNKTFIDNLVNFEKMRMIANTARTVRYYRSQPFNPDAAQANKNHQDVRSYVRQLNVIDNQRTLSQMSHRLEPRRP

[4] = molecular target: Rap guanine nucleotide exchange factor 3 (Homo sapiens) (UniProt O95398); experiment: Counterscreen qHTS for antagonist of cAMP-regulated guanine nucleotide exchange factor 3 (EPAC1) (AID 1645888); further: % of control where 0% means no effect
Summary of the method: (§1)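 Measured: fluorescence of BODIPY-GDP bound to Rap1B, which falls as exchange proceeds. Conditions include 50 uM competing GDP, 5 and 30 min reads, and a later cAMP challenge for antagonist detection.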

[5] = molecular target: Rap guanine nucleotide exchange factor 3 (Homo sapiens) (UniProt O95398); experiment: Counterscreen qHTS for agonist of cAMP-regulated guanine nucleotide exchange factor 3 (EPAC1) (AID 1645889); further: nearly all actives have a fitted effect of over 40% in size; further: potency means the concentration at half of the fitted maximal effect; on activation: % of control where 0% means no effect
Summary of the method: as §1

[6] = molecular target: Lysosomal acid glucosylceramidase (Homo sapiens) (UniProt P04062); experiment: Glucocerebrosidase-p2 (AID 348; in the data active means potency below about 10 µM; further: potency means the concentration at half of the fitted maximal effect); conditions: purified GBA, blue fluorogenic substrate, 40 min
Summary of the method: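 Normal human glucocerebrosidase (0.2 nM) with blue fluorogenic substrate (80 uM final) in citrate/phosphate pH 5.9 with 10mM sodium taurocholate, 0.01% tween-20; 40 min RT, NaOH/glycine stop; fluorescence Ex 365/Em 440; AC50 from a titration from 0.6 nM upwards.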

[7] = AP1 Signaling Pathway (AID 357; active means well fitted curve in either direction with a large enough effect, not every such curve was filed as active;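 further: ME-180 reporter cells stimulated with EGF at its EC50 level; on the % scale 0 is the no-effect control and ±100 the full control effect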); conditions: ME-180 (cervical carcinoma) AP-1-bla reporter, EGF-induced, beta-lactamase ratio, 5 h; at 7.69 µM (top of the series) unless noted
Summary of the method: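 Read-out was the 460nm/530nm emission ratio (excitation 405nm) after CCF4 loading for 2.5 hours at room temperature. Cells carried an AP-1-driven beta-lactamase reporter, were stimulated with EC50 EGF plus compound for 5 hours, and AC50 values came from titrations.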

[8] = molecular target: Cytochrome P450 1A2 (Homo sapiens) (UniProt P05177); experiment: p450-cyp1a2 (AID 410; calls by dose curve; further: potency means the concentration at half of the fitted maximal effect)
Summary of the method: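 Read-out is luminescence from luciferin produced by CYP1A2 demethylation of Luciferin-ME (100uM, at Km). Detection reagent stopped the 60 min NADPH-dependent reaction; signals were normalized to 57 uM furafylline.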

[9] = Stat Signaling Pathway (AID 446; active means well fitted curve in either direction with a large enough effect, not every such curve was filed as active;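 further: ME-180 cervical cancer cells given 40 pM IL-6 alongside compound; SIE-controlled beta-lactamase reporter measured as 460/530 nm FRET emission ratio; on the % scale 0 is the no-effect control and ±100 the full control effect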)
Summary of the method: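 Overnight-plated ME-180 cells bearing a STAT Inducible Element beta-lactamase reporter; 5 h co-exposure to compound and 40 pM IL-6; values normalized to 300 pM IL-6 and 125 nM JAK inhibitor controls.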

[10] = molecular target: Glucocorticoid receptor (Homo sapiens) (UniProt P04150); experiment: GR-GFP Redistribution (AID 450;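 active means compounds whose dose series gives a full or clear partial fitted curve of increased nuclear translocation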; further: potency means the concentration at half of the fitted maximal effect); conditions: U2OS GR-GFP nuclear translocation, laser cytometry, 2 h
Glucocorticoid receptor (Homo sapiens), sequence (P04150 whole entry, looked up, the tested form may be a part): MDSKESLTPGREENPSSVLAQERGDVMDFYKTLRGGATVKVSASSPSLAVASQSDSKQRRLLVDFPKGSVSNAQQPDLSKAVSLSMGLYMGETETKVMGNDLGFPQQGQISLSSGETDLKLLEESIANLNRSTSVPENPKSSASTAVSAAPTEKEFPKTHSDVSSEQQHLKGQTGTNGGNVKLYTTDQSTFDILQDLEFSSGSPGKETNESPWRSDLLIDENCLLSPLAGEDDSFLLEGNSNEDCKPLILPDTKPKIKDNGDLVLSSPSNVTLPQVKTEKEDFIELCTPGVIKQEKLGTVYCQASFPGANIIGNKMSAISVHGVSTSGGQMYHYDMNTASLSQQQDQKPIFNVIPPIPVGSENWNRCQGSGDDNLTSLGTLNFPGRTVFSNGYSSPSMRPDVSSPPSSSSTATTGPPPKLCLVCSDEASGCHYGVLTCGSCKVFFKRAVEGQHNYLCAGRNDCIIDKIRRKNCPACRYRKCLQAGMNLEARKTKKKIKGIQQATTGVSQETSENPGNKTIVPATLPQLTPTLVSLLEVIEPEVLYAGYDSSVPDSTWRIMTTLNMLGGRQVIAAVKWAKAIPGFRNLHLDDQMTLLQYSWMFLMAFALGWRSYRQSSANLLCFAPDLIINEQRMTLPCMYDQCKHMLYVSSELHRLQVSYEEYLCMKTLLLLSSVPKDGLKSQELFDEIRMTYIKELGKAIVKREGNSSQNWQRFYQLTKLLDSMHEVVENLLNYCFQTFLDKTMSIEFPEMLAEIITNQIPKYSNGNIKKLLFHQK

[11] = molecular target: Glucocorticoid receptor (Homo sapiens) (UniProt P04150); experiment: GR-EFC Redistribution (AID 451; calls by dose curve; further: potency means the concentration at half of the fitted maximal effect); conditions: CHO-K1 GR-EFC translocation, beta-gal luminescence, 2 h
Summary of the method: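 CHO-K1 cells stably expressing nuclear-localized β-gal enzyme acceptor and GR fused C-terminally to the enzyme donor fragment; ligand-driven nuclear translocation restores β-gal by complementation. Compounds titrated up to 46 uM final, 2 h at 37 °C; luminescence read.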

[12] = molecular target: Mitogen-activated protein kinase 10 (Mus musculus) (UniProt Q61831); experiment: JNK3 AlphaScreen Assay (AID 530; active means well fitted curve in either direction with a large enough effect, not every such curve was filed as active;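 further: kinase came from lysate of stimulated human HepG2 cells; signal reports phosphorylation of biotinylated GST-cJun 1-79 at Ser73 with 10 µM ATP; on the % scale 0 is the no-effect control and ±100 the full control effect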)
Summary of the method: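 Biotinylated GST-cJun(1-79) served as substrate for JNK3 in HepG2 lysates stimulated with IL-1beta and TNF-alpha. ATP was 10 uM final, pH 7.6. Ser73 phosphorylation was quantified by AlphaScreen (680 nm excitation).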

[13] = molecular target: 3',5'-cyclic-AMP phosphodiesterase 4B (Homo sapiens) (UniProt Q07343); experiment: qHTS Assay for Inhibitors of PDE-IV (AID 607; active means well fitted activation curve with a large enough effect in the main read-out, with a control signal flat, not every such curve was filed as active; further: % of control where 0% means no effect)
Summary of the method: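 Live HEK293 cells with a modified cyclic nucleotide-gated (CNG) channel report intracellular cAMP via membrane-potential dye fluorescence (ex 535/em 590 nm). Endogenous PDE-IV was targeted. Compounds were tested at up to 22.9 uM final; RO 20-1724 100 uM served as control.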

[14] = molecular target: Cytochrome P450 2C9 (Homo sapiens) (UniProt P11712); experiment: qHTS Assay for Inhibitors and Substrates of Cytochrome P450 2C9 (AID 883); further: potency means the concentration at half of the fitted maximal effect; nearly all actives have a fitted effect of over 60% in size
Summary of the method: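 Human CYP2C9 (10nM) hydroxylated Luciferin-H (100uM, at its KM) to luciferin in 25mM KPO4. Compound was preincubated 10 min at 37C, then NADPH regeneration started a 60 min reaction at 37C. Luminescence was read after detection reagent, normalized to 57uM sulphaphenazole.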

[15] = molecular target: Cytochrome P450 3A4 (Homo sapiens) (UniProt P08684); experiment: qHTS Assay for Inhibitors and Substrates of Cytochrome P450 3A4 (AID 884); further: potency means the concentration at half of the fitted maximal effect; nearly all actives have a fitted effect of over 50% in size
Cytochrome P450 3A4 (Homo sapiens), sequence (P08684 whole entry, looked up): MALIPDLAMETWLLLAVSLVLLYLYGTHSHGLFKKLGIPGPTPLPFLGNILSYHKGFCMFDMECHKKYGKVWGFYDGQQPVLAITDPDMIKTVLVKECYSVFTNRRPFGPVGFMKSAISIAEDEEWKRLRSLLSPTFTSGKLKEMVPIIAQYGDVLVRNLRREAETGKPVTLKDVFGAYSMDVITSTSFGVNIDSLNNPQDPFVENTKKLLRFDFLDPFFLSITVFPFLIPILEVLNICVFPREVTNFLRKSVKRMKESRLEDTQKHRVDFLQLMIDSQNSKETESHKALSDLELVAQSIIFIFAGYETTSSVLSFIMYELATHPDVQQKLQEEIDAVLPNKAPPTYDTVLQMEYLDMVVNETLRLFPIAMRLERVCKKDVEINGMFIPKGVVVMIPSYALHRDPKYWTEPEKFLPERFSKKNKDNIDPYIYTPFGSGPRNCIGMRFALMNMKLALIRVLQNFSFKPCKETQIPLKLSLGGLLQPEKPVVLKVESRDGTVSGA
Summary of the method: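 Luminescent readout of luciferin produced by CYP3A4 (20 nM) dealkylation of Luciferin-PPXE, 25 uM (its KM). NADPH-driven reaction ran 60 min at RT after 10 min compound preincubation; data scaled to 57 uM ketoconazole as 100% inhibition.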

[16] = molecular target: Cytochrome P450 3A4 (Homo sapiens) (UniProt P08684); experiment: qHTS Assay for Activators of Cytochrome P450 3A4 (AID 885); further: nearly all actives have a fitted effect of over 65% in size
Summary of the method: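 Using 20nM recombinant human CYP3A4 in potassium phosphate (200mM), substrate Luciferin-PPXE at 25uM, luminescent luciferin detection followed a 60-min RT NADPH reaction; data scaled to 57 uM ketoconazole.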

[17] = molecular target: Cytochrome P450 2D6 (Homo sapiens) (UniProt P10635); experiment: qHTS Assay for Inhibitors and Substrates of Cytochrome P450 2D6 (AID 891); further: potency means the concentration at half of the fitted maximal effect; nearly all actives have a fitted effect of over 60% in size
Summary of the method: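 Luminescent read-out of luciferin formed by 5 nM human CYP2D6 demethylating 30 uM Luciferin-ME EGE (Km level) over 60 min at room temperature after NADPH regeneration addition. Data normalized to full inhibition by 1.43 uM quinidine.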

[18] = molecular target: Cytochrome P450 2C19 (Homo sapiens) (UniProt P33261); experiment: qHTS Assay for Inhibitors and Substrates of Cytochrome P450 2C19 (AID 899); further: potency means the concentration at half of the fitted maximal effect; nearly all actives have a fitted effect of over 60% in size
Summary of the method: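 Human CYP2C19 (5nM) with Luciferin-H EGE at 10uM (its KM) in 50mM KPO4 was preincubated with compound for 10 min at 37C. NADPH regeneration started a 60 min 37C reaction. Luciferin was read by luminescence, normalized to 57uM ketoconazole.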

[19] = molecular target: Dual specificity protein kinase CLK4 (Homo sapiens) (UniProt Q9HAZ1); experiment: qHTS Assay for Inhibitors of CDC-like Kinase 4 (Kinase-Glo Assay) (AID 1770); further: potency means the concentration at half of the fitted maximal effect; nearly all actives have a fitted effect of over 65% in size
Dual specificity protein kinase CLK4 (Homo sapiens), sequence (Q9HAZ1 whole entry, looked up): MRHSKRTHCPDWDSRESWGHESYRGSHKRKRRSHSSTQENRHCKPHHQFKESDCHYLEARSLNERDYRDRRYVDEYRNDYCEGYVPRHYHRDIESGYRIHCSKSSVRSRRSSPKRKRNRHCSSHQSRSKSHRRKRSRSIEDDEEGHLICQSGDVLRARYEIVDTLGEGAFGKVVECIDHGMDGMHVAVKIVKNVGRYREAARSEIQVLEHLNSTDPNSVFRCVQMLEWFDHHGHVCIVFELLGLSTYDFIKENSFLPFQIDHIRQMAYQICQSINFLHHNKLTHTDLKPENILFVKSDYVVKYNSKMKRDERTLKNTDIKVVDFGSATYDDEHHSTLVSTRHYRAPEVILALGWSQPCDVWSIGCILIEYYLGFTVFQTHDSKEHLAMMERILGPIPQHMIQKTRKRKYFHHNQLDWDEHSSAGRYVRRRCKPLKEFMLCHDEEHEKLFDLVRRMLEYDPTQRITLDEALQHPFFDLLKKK
Summary of the method: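 Clk4 25 nM, RS peptide 100 uM, ATP 1 uM, pH 7.5 Tris, 10 mM MgCl2, 2.5 mM DTT; 4.5 h RT; ATP depletion read by Kinase-Glo luminescence.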

[20] = molecular target: Dual specificity protein kinase CLK4 (Homo sapiens) (UniProt Q9HAZ1); experiment: qHTS Assay for Inhibitors of CDC-like Kinase 4 (ADP-Glo Assay) (AID 1771); further: potency means the concentration at half of the fitted maximal effect; nearly all actives have a fitted effect of over 70% in size
Summary of the method: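 In this ADP-Glo format, 1 uM ATP and 100 uM RS peptide served as substrates for 25 nM Clk4 in Mg2+/EGTA/DTT/Triton buffer; reactions ran 1 hr at room temperature before luminescent ADP quantification.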

[21] = molecular target: Dual specificity protein kinase CLK4 (Homo sapiens) (UniProt Q9HAZ1); experiment: qHTS Assay for Inhibitors of CDC-like Kinase 4 (ADP-FP Assay) (AID 1795); further: potency means the concentration at half of the fitted maximal effect; nearly all actives have a fitted effect of over 60% in size
Summary of the method: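 Kinase activity was followed as ADP output, converted from fluorescence polarization with a calibration curve. Reactions ran one hour at low ATP (1 uM) with RS peptide substrate.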

[22] = molecular target: Ubiquitin carboxyl-terminal hydrolase 1 (Homo sapiens) (UniProt O94782); experiment: Inhibitors of USP1/UAF1: Pilot qHTS (AID 504865);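 further: rhodamine fluorescence freed from ubiquitin-rhodamine substrate followed over time; top concentration of the series differs between compounds; on the % scale 0 is the no-effect control and ±100 the full control effect; nearly all actives have a fitted effect of over 35% in size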
Ubiquitin carboxyl-terminal hydrolase 1 (Homo sapiens), sequence (O94782 whole entry, looked up): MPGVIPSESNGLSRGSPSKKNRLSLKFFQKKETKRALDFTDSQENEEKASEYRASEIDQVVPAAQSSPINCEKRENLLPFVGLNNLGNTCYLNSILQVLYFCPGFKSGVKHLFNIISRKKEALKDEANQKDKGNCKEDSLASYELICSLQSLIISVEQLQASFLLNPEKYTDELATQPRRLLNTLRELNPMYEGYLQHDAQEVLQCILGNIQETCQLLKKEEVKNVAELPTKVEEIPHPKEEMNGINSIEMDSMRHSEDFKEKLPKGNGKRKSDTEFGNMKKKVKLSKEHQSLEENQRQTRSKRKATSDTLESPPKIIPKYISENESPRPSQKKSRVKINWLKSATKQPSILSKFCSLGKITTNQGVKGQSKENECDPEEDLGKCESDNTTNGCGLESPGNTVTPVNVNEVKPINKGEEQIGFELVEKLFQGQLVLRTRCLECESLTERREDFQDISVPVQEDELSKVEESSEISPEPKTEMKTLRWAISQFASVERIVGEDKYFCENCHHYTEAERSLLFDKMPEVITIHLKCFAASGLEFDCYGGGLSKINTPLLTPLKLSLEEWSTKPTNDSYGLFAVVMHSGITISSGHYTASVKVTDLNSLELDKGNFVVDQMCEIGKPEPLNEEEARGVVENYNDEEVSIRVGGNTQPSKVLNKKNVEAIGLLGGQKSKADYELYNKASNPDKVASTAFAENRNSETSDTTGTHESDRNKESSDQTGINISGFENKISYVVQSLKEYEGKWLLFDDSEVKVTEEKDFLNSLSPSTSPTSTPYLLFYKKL
Summary of the method: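 Enzyme-free wells gave the negative control, while test wells held 1nM USP1/UAF1 preincubated with compound for 15 min at room temperature. Ub-Rho at 150nM final started the reaction, and fluorescence at 480/540 nm was recorded kinetically.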

[23] = molecular target: Tumor susceptibility gene 101 protein (Homo sapiens) (UniProt Q99816); experiment: qHTS Assay for Iinhibitors of HIV-1 Budding by Blocking the Interaction of PTAP/TSG101: Hit Validation (AID 651600); further: nearly all actives have a fitted effect of over 70% in size; further: potency means the concentration at half of the fitted maximal effect
Tumor susceptibility gene 101 protein (Homo sapiens), sequence (Q99816 whole entry, looked up): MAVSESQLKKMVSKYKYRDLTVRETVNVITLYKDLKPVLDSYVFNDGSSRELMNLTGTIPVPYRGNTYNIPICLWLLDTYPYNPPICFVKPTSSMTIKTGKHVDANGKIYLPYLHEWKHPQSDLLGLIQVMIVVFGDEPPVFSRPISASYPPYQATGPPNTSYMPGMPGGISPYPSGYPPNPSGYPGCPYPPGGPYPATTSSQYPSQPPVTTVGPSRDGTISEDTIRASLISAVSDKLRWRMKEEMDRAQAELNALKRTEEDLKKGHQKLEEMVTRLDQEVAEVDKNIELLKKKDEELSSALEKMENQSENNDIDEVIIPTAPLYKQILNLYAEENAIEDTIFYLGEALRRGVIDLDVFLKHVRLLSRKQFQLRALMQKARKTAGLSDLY
Summary of the method: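 Measuring PTAP–Tsg101 interaction by FP: protein at 10 uM and fluorescent peptide at 50 nM (final), buffer 10 mM HEPES pH 7.5 with 0.15 M NaCl, 3 mM EDTA, 0.1 mM TCEP, 0.01% Tween 20; 20 min incubation, r.t.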

O=C1/C(=C\c2cccc(O)c2O)SC(=S)N1Cc1ccccc1
inactive: Potency [2] | Potency [3] | Potency [4]
active: Potency [1] 75.7 µM

CCOC(=O)c1cc2c(=O)n3ccccc3nc2n(C(C)C)c1=NC(=O)c1cc2ccccc2o1
inactive: Potency [2] | Potency [3] | Potency [4] | Potency [5]
active: Potency [1] 75.7 µM

CCC(C)Cn1c(COc2ccc(OC)cc2)nc2ccccc21 (stereo not drawn)
inactive: Potency [1] | Potency [2] | Potency [3] | Potency [4] | Potency [5]

Cc1cc(C)cc(NC(=O)c2sc3nc(-c4cc5ccccc5oc4=O)[nH]c(=O)c3c2C)c1
inactive: Potency [1] | Potency [2] | Potency [3] | Potency [4]

CCOc1ccccc1NC(=O)c1ccccc1-c1ccccc1
inactive: Potency [1] | Potency [2] | Potency [3] | Potency [4]

O=C(Nc1ccccc1OCc1ccccc1)c1ccccc1Br
active: Potency [3] 1.51 µM
inactive: Potency [1] | Potency [2] | Potency [4]

Cc1nc2c(C(=O)NCCc3ccccc3)c[nH]n2c(=O)c1Cc1ccc(F)cc1Cl
inactive: Potency [2] | Potency [3] | Potency [4]
active: Potency [1] 84.9 µM

COc1ccc2c(Cl)c(C(=O)N/N=C3\CCCC(=O)C3)sc2c1
active: Potency [3] 30.1 µM | Potency [5] 39.8 µM
inactive: Potency [1] | Potency [2] | Potency [4]

COC(=O)c1c(SC)nc2ccccc2c1OCc1ccc(Cl)cc1
inactive: Potency [1] | Potency [2] | Potency [3] | Potency [4]

COC(=O)c1c(SC)nc2ccccc2c1OCc1ccccc1Cl
inactive: Potency [1] | Potency [2] | Potency [3] | Potency [4] | Potency [5]

Cc1ccc(C)c(Oc2nnnn2-c2ccccc2)c1
inactive: Potency [1] | Potency [2] | Potency [3] | Potency [4] | Potency [5]

CCN(CC)CCOC(=O)c1ccc(NC(=O)c2nn(-c3ccc(C)cc3)c(=O)c3c2c2ccccc2n3C)cc1
inactive: Potency [2] | outcome [3] inactive [at 12.7 µM] | Potency [4] | Potency [5]
active: Potency [1] 42.6 µM

O=C(c1ccccc1Br)N(Cc1ccco1)Cc1ccco1
inactive: Potency [1] | Potency [2] | Potency [3] | Potency [4] | Potency [5]

CC(C)COc1ccc(C(=O)Nc2cc(-c3ccccc3)no2)cc1
inactive: Potency [1] | Potency [2] | Potency [3] | Potency [4] | Potency [5]

CCOc1ccccc1NC(=O)N1CCC(N2CCN(Cc3ccccc3)C(=O)C2=O)CC1
inactive: Potency [1] | Potency [2] | outcome [3] inactive [at 12.7 µM] | Potency [4] | Potency [5]

COc1ccc2[nH]cc(CCNc3ncncc3-c3ccccc3Cl)c2c1
active: Potency [8] 0.631 µM | Potency [14] 0.199 µM | Potency [15] 0.398 µM | Potency [17] 0.631 µM | Potency [18] 0.0631 µM | Potency [19] 12.6 µM | Potency [20] 10 µM | Potency [21] 12.6 µM
inactive: Potency [6] > 11.4 µM | activity change, negative = inhibition [7] -12.3% | outcome [9] | Potency [10] > 46 µM | Potency [11] > 46 µM | Potency [12] | Potency [13] | outcome [16] | Potency [22] | Potency [1] | Potency [2] | Potency [3]

COC(=O)c1cc2sccc2n1Cc1ccccc1
active: Potency [5] 44.7 µM
inactive: Potency [1] | Potency [2] | Potency [3] | Potency [4]

COc1ccc(Cn2c(=O)cc(C)[nH]c2=S)cc1
inactive: Potency [1] | Potency [2] | Potency [3] | activity change, negative = inhibition [4] -27% [at 30.8 µM] | activation [5] -6.93% [at 30.8 µM]

COc1ccc2ccccc2c1C(O)c1nccn1C (stereo not drawn)
inactive: Potency [1] | Potency [2] | Potency [3] | Potency [4]
active: Potency [23] 8.19 µM

CCOc1ccc(-c2cccc(NC(=O)c3ccco3)c2)nn1
inactive: Potency [1] | Potency [2] | Potency [4] | Potency [5]
active: Potency [3] 84.9 µM

CCN(CC(=O)NCc1cccs1)C(=O)c1ccc(S(=O)(=O)Nc2ccccc2)cc1
inactive: Potency [1] | Potency [2] | Potency [3] | Potency [4] | Potency [5]

O=S(=O)(c1ccc(Br)c2ccccc12)N1CCCC1
inactive: Potency [1] | Potency [2] | Potency [3] | Potency [4] | Potency [5]

Cc1cc(C)c(S(=O)(=O)N(C)c2ccccc2)c(C)c1
active: Potency [3] 23.9 µM
inactive: Potency [1] | Potency [2] | Potency [4] | Potency [5]

COc1ccc2c(c1)CCc1c(C(=O)N(C)c3ccccc3)noc1-2
inactive: Potency [1] | Potency [2] | Potency [4]

CCC(=O)N1CCc2cc(CNC(=O)c3ccccc3C)ccc21
inactive: Potency [1] | Potency [2] | Potency [3] | Potency [4] | Potency [5]

CCN(CC)c1ccc(/C=c2\sc3nc4ccccc4n3c2=O)c(O)c1
active: Potency [5] 56.2 µM
inactive: Potency [23] | Potency [1] | Potency [2] | Potency [3] | Potency [4]
